Reference: PubChem BioAssay AID1508609 (The Scripps Research Institute Molecular Screening Center, 2020)
Among all 6,700 compounds or so, fewer than 10 were called active.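 Rule for the calls: active = mean percent activation across replicates above the confirmation screen cutoff of 4.91%; inactive = the rest.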 These entries were drawn from the full list.

Each molecule was assayed against G-protein coupled receptor 151 (Homo sapiens) (UniProt Q8TDV0) (assay: GPR151 agonism via beta-arrestin recruitment – cell-based, PathHunter beta-arrestin, luminescence, confirmation (AID 1508609)). Details: GPR151 PathHunter beta-arrestin cells, 90 min, at 11.2 µM, hits give high values, % of EA-reagent control over plate median.
G-protein coupled receptor 151 (Homo sapiens), sequence (Q8TDV0 whole entry, looked up): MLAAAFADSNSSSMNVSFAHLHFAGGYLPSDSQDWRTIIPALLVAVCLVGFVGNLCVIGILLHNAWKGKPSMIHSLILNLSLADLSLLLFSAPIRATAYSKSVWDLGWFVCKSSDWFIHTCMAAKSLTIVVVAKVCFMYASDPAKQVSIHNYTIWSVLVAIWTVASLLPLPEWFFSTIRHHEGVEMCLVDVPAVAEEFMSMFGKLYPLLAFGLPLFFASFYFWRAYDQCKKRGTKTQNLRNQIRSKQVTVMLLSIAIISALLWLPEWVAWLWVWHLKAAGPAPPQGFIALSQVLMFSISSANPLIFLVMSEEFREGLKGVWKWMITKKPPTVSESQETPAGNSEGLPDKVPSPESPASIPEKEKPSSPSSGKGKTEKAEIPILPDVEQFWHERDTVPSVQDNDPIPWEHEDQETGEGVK

activation, inactive:
CC(=O)NC(CC(=O)O)c1ccc(F)cc1 (stereo unspecified) 0.27%
CC(=O)c1c(C)[nH]c(C(=O)N2CCN(c3ccc(Cl)cc3)CC2)c1C -0.42%
CC(=O)Oc1cccc(N2C(=O)C3C4c5ccccc5C(C)(c5ccccc54)C3C2=O)c1 (stereo unspecified) -0.54%
O=C(CC1C(=O)NCCN1Cc1ccc2ccccc2c1)NCCCn1cccn1 (stereo unspecified) 0.42%
CC(=O)Oc1cc2c(C(=O)NCCN3CCOCC3)c(C)oc2c2ccccc12 -0.37%
CCOc1ccc(NC(=O)COc2cccc(C)c2C)cc1 0.66%
Cc1cc2c(cc1S(=O)(=O)CCC(=O)Nc1ccccc1Cl)OCC(=O)N2 0.39%
O=C(CC12CC3CC(CC(C3)C1)C2)Nc1ccc2oc(=O)ccc2c1 -0.22%
CCOc1cc(C2C3=C(CCCC3=O)NC3=C2C(=O)CCC3)cc(Br)c1OCC 0.37%
COc1ccc([N+](=O)[O-])cc1NC(=O)C1CC(Cl)=CCC1C(=O)O (stereo unspecified) 0.92%
Brc1cnc(NC2CCCCC2)nc1 1.03%
COc1cc(-c2coc3cc(O[C@@H]4O[C@H](CO)[C@@H](O)[C@H](O)[C@H]4O)c(OC)c(O)c3c2=O)cc(O)c1OC -0.2%
COc1ccc(OC)c(S(=O)(=O)Oc2ccc(Cl)c3cccnc23)c1 0.21%
O=C(NCCO)c1cnc(NC2CCN(Cc3ccccc3)CC2)s1 0.92%
COc1ccc(C=O)cc1OCc1ccc(F)cc1 -0.07%
C=C(C)CSc1nc2sc3c(c2c(=O)n1-c1ccc(OC)cc1)CC(C)(C)OC3 0.13%
COC(=O)C1=CN(Cc2ccc(Cl)cc2)C=C(C(=O)OC)C1c1cc(OC)c(O)c(OC)c1 0.02%
Nc1nc(NC(=O)/C=C/c2ccc(F)cc2)nn1-c1ccccc1 0.79%
COCCNc1nc2nonc2nc1N(C)Cc1ccncc1C 1.1%
CC(C)N1CCc2c(sc(NC(=O)Cc3ccccc3)c2C#N)C1 0.16%
CC(C)c1ccc(CN[C@H]2C[C@H]3C(=O)N[C@@H](COCc4ccccc4)C(=O)N3C2)cc1 0.67%
CC(C)n1c(Nc2ccc3ncccc3c2)nc2c(NC3CC3)ncnc21 -0.12%
Cc1ccc(/C=C2/C(=O)NC(=O)N(c3ccccc3)C2=O)cc1[N+](=O)[O-] 0%
CN(C)c1cccc(Nc2cc(C(=O)Nc3ccc(N4CCOCC4)cc3)ccn2)c1 -1.31%
O=C(Nc1ccc(N2CCCC2=O)cc1)c1cncc(Br)c1 0.8%
COc1cc(Nc2ccnc(Nc3ccc(N4CCOCC4)cc3)n2)cc(OC)c1OC 3.41%
COc1ccc(COC(=O)NNC(=O)c2cccc(Cl)c2)cc1 -0.17%
CCOC(=O)C(C(=O)c1ccccc1)C1(O)C(=O)c2ccccc2C1=O (stereo unspecified) -0.37%
CCC(CC)C(=O)N1CCN(Cc2nc3sc(C)c(C)c3c(=O)[nH]2)CC1 0.36%
CCC(=O)Nc1cc(C(=O)O)ccc1C 0.34%
CCOC(=O)c1[nH]c2ccc(OC)cc2c1NC(=O)CN(C)C 0.64%
COc1ccc(C2=NN(C(=O)c3cc(OC)c(OC)c(OC)c3)C(c3ccc(Cl)cc3)C2)cc1OC (stereo unspecified) 0.2%
Cc1ccc(N2C(=O)CC(NCCN3CCOCC3)C2=O)cc1 (stereo unspecified) 0.27%
c1cncc(Nc2nc(NC3CC3)c3ncn(C4CCCCC4)c3n2)c1 -0.06%
CCCCOC(=O)C1=C(C)NC2=C(C(=O)CCC2)C1c1cccc([N+](=O)[O-])c1 (stereo unspecified) -0.99%
CC(=O)Nc1ccc(NC(=O)c2ccc3nc(Br)sc3c2)cc1 -0.12%
O=C(COc1ccc([N+](=O)[O-])cc1)Nc1ccc2oc(-c3cccc(F)c3)nc2c1 0.23%
COCC(=O)Nc1c(I)c(C(=O)NCC(O)CO)c(I)c(C(=O)N(C)CC(O)CO)c1I (stereo unspecified) -0.27%
CCN(CC)C(=O)C1CCCN(c2ncc(C)c(NCc3cccc(C(F)(F)F)c3)n2)C1 (stereo unspecified) 1.13%
COc1ccc2nc(/C(C#N)=C\c3cc4c(cc3OC)OCO4)[nH]c2c1 0.91%
Cc1cc(Nc2ccc(F)cc2)n2cnnc2n1 1.15%
CN(Cc1ccccc1)C(=O)c1nc2ccc(-c3cn[nH]c3)cc2s1 0.57%
O=C(/C=C/c1ccccc1)c1ccccc1O -0.11%
COC(=O)Cn1ncc2c3ccccc3n(Cc3cccc(Cl)c3)c2c1=O 0.15%
COc1ccc(CCNC(=S)NCc2cc(C)n(C)n2)cc1OC -0.26%
O=C1/C(=C\c2ccccc2)C(N2CCOCC2)=NN1c1ccc([N+](=O)[O-])cc1 0.23%
CC12CCC(C(=O)NC3CCCCC3)(OC1=O)C2(C)C (stereo unspecified) 0.51%
CN(Cc1nc(-c2ccc3c(c2)OCO3)no1)C1CCCc2ccccc21 (stereo unspecified) 0.68%
COc1ccc(-c2noc(-c3ccccc3Cl)n2)cc1 -0.15%
Cc1ccc2c(c1)N(CC(=O)N1CCC(C)CC1)C(=O)c1cccnc1O2 0.11%
CC(/C=N\NC(=O)CSc1nc(C)cc(C)n1)=C\c1ccccc1 -1.7%
